Measurements taken from PubChem BioAssay (NCATS).
Results filed as inconclusive are left out. Activity calls are given as the source filed them. Calls come from the whole dose curve; as a rule, active = well fitted inhibition curve with a large enough effect; inconclusive = small, poorly fitted or top-dose-only effect; inactive = flat fitted curve, though single readings scatter.

What was measured:
Experiment in all cases: qHTS profiling for inhibitors of Plasmodium falciparum proliferation (AID 504749); note: nearly all actives have a fitted effect of over 60% in size
Details in all cases: P. falciparum in erythrocytes, SYBR Green DNA, 72 h; series mostly up to 28.7 µM
AA1029 = test system: AA1029
Outline: (§1)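 P. falciparum-infected erythrocytes (0.3% parasitemia, 2.5% hematocrit) incubated with compound 72 h at 37 C, 5% CO2. Parasite DNA detected by SYBR Green after lysis, overnight at room temperature; normalised to 0.29 uM artemisinin and DMSO.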

ATS95 = test system: ATS95
Outline: as §1

C2A = test system: C2A
Outline: as §1

CP211 = test system: CP211
Outline: as §1

CP215 = test system: CP215
Outline: as §1

CP217 = test system: CP217
Outline: as §1

CP250 = test system: CP250
Outline: as §1

CP252 = test system: CP252
Outline: as §1

CP256 = test system: CP256
Outline: as §1

CP269 = test system: CP269
Outline: as §1

CP325 = test system: CP325
Outline: as §1

CP329 = test system: CP329
Outline: as §1

DIV14 = test system: DIV14
Outline: as §1

DIV17 = test system: DIV17
Outline: as §1

FAB9 = test system: FAB9
Outline: as §1

N140 = test system: N140
Outline: as §1

P93_24 = test system: P93_24
Outline: as §1

PAD = test system: PAD
Outline: as §1

PC15 = test system: PC15
Outline: as §1

SC27B = test system: SC27B
Outline: as §1

Measured: Potency

Oc1ccc(/C=C\c2cc(O)cc(O)c2)cc1
inactive: AA1029 | ATS95 | C2A | CP211 | CP215 | CP217 | CP250 | CP252 | CP256 | CP269 | CP325 | CP329 | DIV14 | DIV17 | FAB9 | N140 | P93_24 | PAD | PC15 | SC27B
